Measurements reported in PubChem BioAssay (NCATS).
Results filed as inconclusive are left out. Activity calls are given as the source filed them. Unless noted, calls come from the whole dose curve; as a rule, active = well fitted curve in the direction sought with a large enough effect; inconclusive = small, poorly fitted or top-dose-only effect, or another doubt; inactive = no such curve, though single readings can be large; an effect the other way counts as inactive or inconclusive.

Legend:
[1] = Cell Viability - Jurkat (AID 426;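 active = dose-dependent loss of cell ATP signal giving a full or clear fitted curve, ranked by lower potency value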;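 note: potency is the fitted concentration of half-maximal effect; cells exposed to compound for 40 hours at 37 °C before ATP read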); conditions: qHTS
Method in brief: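 Cytotoxicity taken as drop in cellular ATP (CellTiter-Glo luminescence, 20 min room temperature) after 40 hr, 37C treatment of 5000 Jurkat Clone E6-1 cells per well; concentration-response fitted with Hill equation for AC50.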

[2] = molecular target: Mitogen-activated protein kinase 10 (Mus musculus) (UniProt Q61831); experiment: JNK3 AlphaScreen Assay (AID 530; active = well fitted curve in either direction with a large enough effect, not every such curve was filed as active;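 note: kinase came from lysate of stimulated human HepG2 cells; signal reports phosphorylation of biotinylated GST-cJun 1-79 at Ser73 with 10 µM ATP; % is set by controls: 0 for no effect and ±100 for the full control effect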); conditions: JNK3 lysate, c-Jun phosphorylation; series mostly up to 11.4 µM
Method in brief: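 Activity was read by AlphaScreen after JNK3-containing HepG2 lysate (cytokine pre-activated) phosphorylated biotinylated GST-cJun with 10 uM ATP at room temperature. Phospho-Ser73 cJun antibody with Protein-A acceptor beads provided detection.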

[3] = Cell Viability - H-4-II-E (AID 543); conditions: H-4-II-E rat hepatoma viability; series mostly up to 92.2 µM;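 note: cells exposed to compound for 40 hours; % is set by controls: 0 for no effect and ±100 for the full control effect; nearly all actives have a fitted effect of over 35% in size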
Method in brief: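 CellTiter-Glo luminescence (intracellular ATP) measured after 40 h compound exposure at 37 °C in H-4-II-E rat hepatoma cells seeded at 1500/well. Values are AC50s fitted with the standard Hill equation.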

[4] = Cell Viability - LYMP2-001 (AID 921); conditions: LYMP2-001 lymphoblastoid cell viability; series mostly up to 92.2 µM;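 note: 0% = DMSO only and full inhibition = tetraoctylammonium bromide control wells; nearly all actives have a fitted effect of over 70% in size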
Method in brief: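 qHTS, 1536-well; lymphoblastoid cells, 24 hr compound, 37 C; ATP by CellTiter-Glo, 30 min RT; luminescence; Hill-fit AC50.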

[5] = Cell Viability - LYMP2-008 (AID 980); conditions: LYMP2-008 lymphoblastoid cell viability, qHTS; series mostly up to 92.2 µM; note: nearly all actives have a fitted effect of over 60% in size; note: potency is the fitted concentration of half-maximal effect; for activity change, negative = cytotoxicity: % is set by controls: 0 for no effect and ±100 for the full control effect
Method in brief: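 Cytotoxicity determined from ATP-dependent luciferase luminescence (CellTiter-Glo) following 24 h compound exposure of human lymphoblastoid LYMP2-008 cells at 37 C. Concentration-response data fitted to the Hill equation to give AC50.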

[6] = qHTS assay for small molecule antagonists of peroxisome proliferator-activated receptor delta signaling (AID 588535); conditions: HEK293T PPARd-UAS-bla, beta-lactamase FRET ratio, 18 h; 460 nm channel;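 note: cells co-treated with a PPAR-delta agonist as stimulator during compound exposure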
Method in brief: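 Fluorescence from CCF4-loaded GeneBLAzer PPAR-delta-UAS-bla HEK293T cells (2 hrs RT loading) quantified reporter inhibition after an 18 hr, 37 C compound exposure across a titration.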

[7] = molecular target: Peroxisome proliferator-activated receptor gamma (Homo sapiens) (UniProt P37231); experiment: qHTS assay for small molecule agonists of peroxisome proliferator-activated receptor gamma signaling (AID 588536; active = well fitted curve in the direction sought with a large enough effect in the signal ratio, with a control signal flat, not every such curve was filed as active; the % refers to the signal ratio;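 note: 0% = DMSO basal wells and 100% = rosiglitazone at 2 µM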); conditions: HEK293 PPARg-UAS-bla, beta-lactamase ratio, 16 h, percent of rosiglitazone response, DMSO as zero; series mostly up to 76.7 µM
Peroxisome proliferator-activated receptor gamma (Homo sapiens), sequence (P37231 whole entry, looked up): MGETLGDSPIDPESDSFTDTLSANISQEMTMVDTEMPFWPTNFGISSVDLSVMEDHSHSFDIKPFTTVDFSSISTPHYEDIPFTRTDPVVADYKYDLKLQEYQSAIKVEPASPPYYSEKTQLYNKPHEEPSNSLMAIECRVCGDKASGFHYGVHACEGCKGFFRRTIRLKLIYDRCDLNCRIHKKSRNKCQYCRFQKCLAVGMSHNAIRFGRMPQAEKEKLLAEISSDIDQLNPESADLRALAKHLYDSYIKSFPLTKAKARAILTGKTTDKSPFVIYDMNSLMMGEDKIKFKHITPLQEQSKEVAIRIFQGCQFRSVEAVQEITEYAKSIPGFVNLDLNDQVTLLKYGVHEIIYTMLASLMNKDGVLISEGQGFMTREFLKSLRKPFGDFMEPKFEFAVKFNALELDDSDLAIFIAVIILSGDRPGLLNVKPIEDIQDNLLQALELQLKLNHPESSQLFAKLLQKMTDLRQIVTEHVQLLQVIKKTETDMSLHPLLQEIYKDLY
Method in brief: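 Cells were plated and held 6–6.5 h at 37 C, then compounds were added as a titration series. After a further 16 h, CCF4 dye was loaded for 2 h at room temperature and emission at 460/530 nm recorded.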

[8] = molecular target: Peroxisome proliferator-activated receptor gamma (Homo sapiens) (UniProt P37231); experiment: qHTS assay for small molecule antagonists of peroxisome proliferator-activated receptor gamma signaling (AID 588537; active = well fitted inhibition curve with a large enough effect in the signal ratio, with a control signal flat, not every such curve was filed as active; the % refers to the signal ratio;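 note: reporter cells co-stimulated with 50 nM rosiglitazone agonist during compound treatment; % of control where 0% means no effect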); conditions: HEK293 PPARg-UAS-bla, beta-lactamase ratio, antagonist mode; series mostly up to 76.8 µM
Method in brief: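 Fluorescence at 460 and 530 nm (405 nm excitation) reported beta-lactamase cleavage of CCF4 after 2 h room-temperature loading. HEK293 reporter cells in 1% charcoal/dextran-treated FBS had received compound and rosiglitazone for 16 h.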

[9] = qHTS assay for small molecule activators of the p53 signaling pathway (AID 651743; active = well fitted activation curve with a large enough effect in the signal ratio, not every such curve was filed as active; the % refers to the signal ratio; note: % of control where 0% means no effect); conditions: HCT-116 p53RE-bla, beta-lactamase FRET ratio, 16 h; activation: stronger effect = higher value
Method in brief: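 Following 16 hours of compound exposure at 37 C, HCT-116 cells bearing the p53RE-bla reporter were loaded with LiveBLAzer B/G FRET substrate for 2 hours at room temperature and fluorescence intensity was recorded.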

[10] = molecular target: Tumor necrosis factor (Homo sapiens) (UniProt P01375); experiment: qHTS assay to identify small molecules that stimulate Tumor Necrosis Factor-alpha (TNF-alpha) secretion (AID 651757; active = well fitted curve in the direction sought with a large enough effect in the signal ratio; the % refers to the signal ratio; note: 0% is about no effect); conditions: Human cells, HTRF 665/615 ratio; series mostly up to 92.2 µM
Tumor necrosis factor (Homo sapiens), sequence (P01375 whole entry, looked up): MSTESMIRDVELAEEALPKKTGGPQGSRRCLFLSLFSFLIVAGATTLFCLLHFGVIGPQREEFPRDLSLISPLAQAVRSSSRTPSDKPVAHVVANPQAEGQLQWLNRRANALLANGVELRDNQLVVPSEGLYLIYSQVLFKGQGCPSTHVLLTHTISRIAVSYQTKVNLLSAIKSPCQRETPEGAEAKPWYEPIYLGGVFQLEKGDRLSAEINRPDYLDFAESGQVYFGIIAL
Method in brief: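 Secreted TNF-alpha quantified by TR-FRET sandwich of two labeled anti-TNF-alpha antibodies, incubated 3 hr at room temperature. Preceded by 17 hr, 37 C compound treatment of THP-1 cells at 3000 cells/well.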

[11] = qHTS assay to identify small molecules that stimulate interleukin-8 (IL-8) secretion (AID 651758; active = well fitted activation curve with a large enough effect in the signal ratio; the % refers to the signal ratio; note: potency is the fitted concentration of half-maximal effect; for activation: 0% is about no effect); conditions: HTRF ratio (665/615); series mostly up to 92.2 µM
Method in brief: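 Compounds are added to THP-1 cells (2000 per well) and left 16 hrs at 37 C. A labeled anti-IL-8 antibody pair is then added, and IL-8 secretion is measured by time-resolved FRET after 1-3 hrs at room temperature.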

[12] = Cell Viability - SH-SY5Y (AID 544); conditions: SH-SY5Y neuroblastoma cell viability; viability change, negative = cytotoxic: at 92.2 µM (top of the series);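 note: cells exposed to compound for 40 hours; nearly all actives have a fitted effect of over 55% in size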; note: potency is the fitted concentration of half-maximal effect;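 for viability change, negative = cytotoxic: 0% = DMSO alone and -100% = 100 µM tamoxifen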
Method in brief: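 Cytotoxicity measured via ATP-dependent luciferase luminescence (CellTiter-Glo) following 40 h, 37 °C exposure of 1500 SH-SY5Y cells per well. Concentration-response data were fitted with the standard Hill equation to give AC50.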

[13] = Cell Viability - LYMP2-004 (AID 966); conditions: LYMP2-004 lymphoblastoid cell viability, qHTS; series mostly up to 92.2 µM; note: nearly all actives have a fitted effect of over 65% in size; note: potency is the fitted concentration of half-maximal effect;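 for activity change, negative = cytotoxicity: plate controls were DMSO only for no effect and tetraoctylammonium bromide control for full effect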
Method in brief: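 AC50 values come from Hill modelling of concentration-dependent loss of intracellular ATP, measured by CellTiter-Glo luminescence. Human LYMP2-004 lymphoblastoid cells (2500/well) were exposed to compound for 24 h at 37 C.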

[14] = Cell Viability - LYMP2-007 (AID 979); conditions: LYMP2-007 lymphoblastoid cell viability; series mostly up to 92.2 µM;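 note: cells exposed to compound for 24 h before reading; nearly all actives have a fitted effect of over 60% in size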; note: potency is the fitted concentration of half-maximal effect;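 for activity change, negative = cytotoxicity: 0% = DMSO only and the negative end = 92 µM tetraoctylammonium bromide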
Method in brief: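 AC50 values come from Hill-equation fits of luminescent intracellular ATP (CellTiter-Glo, 30 min, room temperature) following 24 h compound exposure at 37 C. Cells: LYMP2-007 lymphoblastoid line, 2500 per well, in complete culture medium.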

[15] = Cell Viability - N2a (AID 540); conditions: N2a mouse neuroblastoma cell viability; activity change, negative = cytotoxicity: at 92.2 µM (top of the series);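 note: plate controls were DMSO alone for no effect and tamoxifen control for full effect; nearly all actives have a fitted effect of over 45% in size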
Method in brief: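 CellTiter-Glo ATP luminescence, read 20 min after reagent at room temperature, reported viability following 40 h compound treatment at 37 °C. N2a mouse neuroblastoma cells seeded 1500/well; Hill equation gave AC50.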

[16] = molecular target: Vitamin D3 receptor (Homo sapiens) (UniProt P11473); experiment: qHTS assay for small molecule agonists of vitamin D receptor signaling (AID 588543; calls by dose curve;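 note: 0% = DMSO basal and 100% = reference agonist control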); conditions: HEK293T VDR-UAS-bla, beta-lactamase ratio, 16 h; series mostly up to 76.8 µM
Vitamin D3 receptor (Homo sapiens), sequence (P11473 whole entry, looked up): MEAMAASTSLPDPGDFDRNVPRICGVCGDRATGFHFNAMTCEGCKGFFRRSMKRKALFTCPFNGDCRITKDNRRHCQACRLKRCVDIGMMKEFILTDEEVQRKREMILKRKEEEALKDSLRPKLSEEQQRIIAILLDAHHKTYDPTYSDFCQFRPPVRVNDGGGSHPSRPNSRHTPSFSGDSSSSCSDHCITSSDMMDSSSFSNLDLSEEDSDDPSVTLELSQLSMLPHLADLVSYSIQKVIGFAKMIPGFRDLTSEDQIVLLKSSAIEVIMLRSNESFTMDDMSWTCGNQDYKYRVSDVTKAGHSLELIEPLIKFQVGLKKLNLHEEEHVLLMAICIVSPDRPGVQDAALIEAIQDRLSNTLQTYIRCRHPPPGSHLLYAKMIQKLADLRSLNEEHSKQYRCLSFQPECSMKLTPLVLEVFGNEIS
Method in brief: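 qHTS in agonist mode: compound titrations stimulate a VDR-driven β-lactamase reporter in HEK293T cells over 16 h at 37 °C. Response normalized to 50 nM 1α,25-dihydroxyvitamin D3 = 100%, DMSO = 0%; Hill fitting gives EC50 and maximal response.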

[17] = molecular target: Retinoic acid receptor RXR-alpha (Homo sapiens) (UniProt P19793); experiment: qHTS assay for small molecule agonists of retinoid X receptor alpha signaling (AID 588544; calls by dose curve;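 note: 0% = DMSO basal wells and 100% = reference agonist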); conditions: HEK293T RXRa-UAS-bla, beta-lactamase reporter, 18 h; series mostly up to 76.7 µM
Retinoic acid receptor RXR-alpha (Homo sapiens), sequence (P19793 whole entry, looked up): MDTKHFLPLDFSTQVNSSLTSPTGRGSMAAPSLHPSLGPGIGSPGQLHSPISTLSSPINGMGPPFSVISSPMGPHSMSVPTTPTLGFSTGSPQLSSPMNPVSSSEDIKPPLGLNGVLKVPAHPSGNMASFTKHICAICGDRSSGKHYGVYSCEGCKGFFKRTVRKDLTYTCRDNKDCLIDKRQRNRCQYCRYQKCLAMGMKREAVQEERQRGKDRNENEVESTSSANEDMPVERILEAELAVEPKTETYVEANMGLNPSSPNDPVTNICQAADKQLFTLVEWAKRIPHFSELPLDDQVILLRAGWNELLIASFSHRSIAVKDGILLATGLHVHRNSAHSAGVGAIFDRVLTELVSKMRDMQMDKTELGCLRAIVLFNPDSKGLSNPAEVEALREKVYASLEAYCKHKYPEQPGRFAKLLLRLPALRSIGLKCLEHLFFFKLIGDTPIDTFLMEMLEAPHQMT

[18] = qHTS assay for small molecule agonists of the antioxidant response element (ARE) signaling pathway measured by Nrf2-dependant transcriptional activity (AID 720636; active = well fitted curve in the direction sought with a large enough effect in the repeat runs; an effect the other way counts as inactive or inconclusive; note: % of control where 0% means no effect); conditions: ARE-luc HepG2, Nrf2 luciferase reporter, 16 h; series mostly up to 92.4 µM
Method in brief: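 Nrf2-dependent transcription read as ONE-Glo luciferase signal from ARE-luc HepG2 reporter cells after 16 hr compound treatment at 37 C, 5% CO2, in assay medium with 1% dialyzed FBS.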

[19] = Cell Viability - LYMP2-011 (AID 969); conditions: LYMP2-011 lymphoblastoid cells viability; series mostly up to 92.2 µM;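 note: 0% = DMSO only and full inhibition = 92 µM tetraoctylammonium bromide; nearly all actives have a fitted effect of over 60% in size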
Method in brief: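 Cytotoxicity qHTS with ATP content as read-out: lymphoblastoid cells (2500/well) exposed to compound for 24 h at 37 C, then luciferase luminescence measured. Concentration-response data fitted with the standard Hill equation to give AC50.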

[20] = molecular target: Bile acid receptor (Homo sapiens) (UniProt Q96RI1); experiment: qHTS assay for small molecule antagonists of farnesoid X receptor signaling (AID 588526; calls by dose curve; note: % is set by controls: 0 for no effect and ±100 for the full control effect); conditions: HEK293T FXR-UAS-bla, beta-lactamase ratio, antagonist mode; series mostly up to 76.7 µM
Bile acid receptor (Homo sapiens), sequence (Q96RI1 whole entry, looked up): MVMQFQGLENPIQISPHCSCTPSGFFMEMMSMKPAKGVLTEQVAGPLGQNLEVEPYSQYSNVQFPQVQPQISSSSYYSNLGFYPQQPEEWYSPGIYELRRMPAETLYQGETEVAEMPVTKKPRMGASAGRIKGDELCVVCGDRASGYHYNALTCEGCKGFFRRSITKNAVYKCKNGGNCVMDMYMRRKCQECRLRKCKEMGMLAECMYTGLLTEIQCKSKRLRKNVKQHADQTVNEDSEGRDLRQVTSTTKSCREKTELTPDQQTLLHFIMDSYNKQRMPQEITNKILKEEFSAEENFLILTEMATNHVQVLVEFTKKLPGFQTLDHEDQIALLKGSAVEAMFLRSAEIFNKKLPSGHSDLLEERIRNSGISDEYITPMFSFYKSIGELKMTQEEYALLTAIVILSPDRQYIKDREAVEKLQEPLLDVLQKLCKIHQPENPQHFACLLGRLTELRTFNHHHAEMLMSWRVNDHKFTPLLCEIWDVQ
Method in brief: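 Antagonist mode: titrated compounds tested against chenodeoxycholic acid stimulation (normalized to 50 uM CDCA and DMSO) in GeneBLAzer HEK293T cells for 16 h. Beta-lactamase read by CCF4 fluorescence; IC50 from Hill fits.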

CC(=O)Nc1cccc(C)c1
inactive: Potency [1] > 92 µM | Potency [2] | Potency [3] | Potency [4] | Potency [5] | outcome [7] | Potency [8] | activation [9] 0.223% | Potency [10] | Potency [11]
-12.4%: max response [6]

C=C1CC[C@H](O)C/C1=C/C=C1\CCC[C@]2(C)[C@@H]([C@H](C)CCCC(C)C)CC[C@@H]12
inactive: Potency [2] | Potency [10]
active: Potency [1] 27.5 µM | Potency [12] 31.6 µM | Potency [13] 39.8 µM | Potency [14] 50.1 µM | Potency [5] 50.1 µM

CCNC(=S)NCC
inactive: Potency [1] > 92 µM | Potency [2] | activity change, negative = cytotoxicity [15] -22% | Potency [12] | Potency [4] | Potency [8] | Potency [16] | Potency [17] | Potency [18]
61.6%: max response [6]

O=C(O)/C=C/c1ccc(/C=C/C(=O)O)cc1
-11.1%: max response [6]
inactive: Potency [1] > 92 µM | activity change, negative = cytotoxicity [15] -20.9% | Potency [3] | Potency [17] | activation [9] 1.28%

c1ccc(SCCSc2ccccc2)cc1
21.4%: max response [6]
inactive: Potency [1] > 92 µM | activity change, negative = cytotoxicity [15] 8.64% | Potency [3] | Potency [12] | Potency [4] | Potency [13] | Potency [19] | Potency [14] | Potency [5] | Potency [20] | Potency [8] | Potency [16] | Potency [17] | activation [9] -1.09% | Potency [11]

c1ccc2ncccc2c1
41.8%: max response [6]
inactive: Potency [1] > 92 µM | Potency [12] | Potency [4] | Potency [19] | activation [9] -4.75% | Potency [10] | Potency [11]

CCCCCCc1ccc(-c2ccc(C#N)cc2)cc1
11%: max response [6]
inactive: Potency [1] > 92 µM | activity change, negative = cytotoxicity [15] -10.7% | Potency [3] | Potency [12] | Potency [19] | Potency [10] | Potency [11]

O=c1[nH]ncc2ccccc12
inactive: Potency [1] > 92 µM | Potency [13] | Potency [19] | Potency [14] | Potency [5] | Potency [16] | Potency [17] | activation [9] -2.08% | Potency [10] | Potency [18]
active: viability change, negative = cytotoxic [12] -82.8%

CCOC(=O)C1OC1c1ccccc1 (centres undefined)
inactive: Potency [1] > 92 µM | Potency [2] | activity change, negative = cytotoxicity [15] 0.144% | Potency [3] | Potency [12] | Potency [13] | Potency [19] | Potency [5] | outcome [7] | Potency [8] | activation [9] 6.05% | Potency [18]
-6.92%: max response [6]
active: Potency [11] 59.6 µM

C/C(Cl)=C/CCl
5.39%: max response [6]
inactive: Potency [1] > 92 µM | activity change, negative = cytotoxicity [15] -6.1% | Potency [12] | Potency [19] | Potency [14] | Potency [5] | Potency [20] | outcome [7] | Potency [8] | activation [9] -4.9% | Potency [10] | Potency [18]
